Compound activity: PubChem, National Center for Advancing Translational Sciences (NCATS)
This is a sample that favours compounds with a hit; in the whole collection about 3.6% have one here.
Tau fil binding – qHTS Assay for Tau Filament Binding. recombinant tau filaments, thioflavin S fluorescence, 15 h; filaments grown with octadecylsulfate alongside compound. actives 2% (n = 71,000). Microtubule-associated protein tau (Homo sapiens), P10636. Potency, µM (highest dose often 57.1 µM), inactives show top-dose activity change, negative = inhibition;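 note: % is set by controls: 0 for no effect and ±100 for the full control effect; actives lower thioflavin S fluorescence by blocking filaments or displacing dye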
Target sequence (P10636 whole entry, looked up): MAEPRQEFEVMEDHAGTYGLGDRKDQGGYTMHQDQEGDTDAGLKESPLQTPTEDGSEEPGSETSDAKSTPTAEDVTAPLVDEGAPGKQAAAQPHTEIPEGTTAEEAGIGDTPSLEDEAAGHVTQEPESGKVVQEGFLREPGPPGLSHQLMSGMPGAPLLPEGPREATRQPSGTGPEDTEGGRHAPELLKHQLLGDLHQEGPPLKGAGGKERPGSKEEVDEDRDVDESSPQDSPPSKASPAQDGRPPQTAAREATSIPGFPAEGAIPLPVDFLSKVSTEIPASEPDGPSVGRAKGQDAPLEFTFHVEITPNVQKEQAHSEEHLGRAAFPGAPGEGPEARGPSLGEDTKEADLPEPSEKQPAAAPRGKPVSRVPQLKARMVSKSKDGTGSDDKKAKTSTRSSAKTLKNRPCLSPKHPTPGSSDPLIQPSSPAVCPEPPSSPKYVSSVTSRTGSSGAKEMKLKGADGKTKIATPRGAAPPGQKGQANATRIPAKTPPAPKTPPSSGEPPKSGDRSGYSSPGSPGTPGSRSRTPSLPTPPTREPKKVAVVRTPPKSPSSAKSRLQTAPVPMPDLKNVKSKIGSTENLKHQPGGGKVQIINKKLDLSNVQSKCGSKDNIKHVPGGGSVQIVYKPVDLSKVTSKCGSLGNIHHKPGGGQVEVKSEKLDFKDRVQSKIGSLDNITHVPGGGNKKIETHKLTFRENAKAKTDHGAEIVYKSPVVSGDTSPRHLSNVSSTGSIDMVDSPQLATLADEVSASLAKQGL
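ThS-based fibril read: tau 1 uM final, inducer ODS 30 uM final, 37 C for 15 h, ex 450/em 510 nm.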
Hsp90 Hop PPI – qHTS Assay for Disrupters of an Hsp90 Co-Chaperone Interaction; Potency, µM (doses to about 57 µM), for the others: at the top dose activity change, negative = inhibition; actives 0.44% (n = 71,000); AID 595, 2007; AlphaScreen TPR2A-His6 binding biotin-Hsp90 C-terminal peptide; active = well fitted curve in either direction with a large enough effect; inconclusive = small, poorly fitted or top-dose-only effect, or another doubt; note: % is set by controls: 0 for no effect and ±100 for the full control effect
IkB signaling – IkB Signaling; Potency, µM (highest dose often 57.1 µM), without a hit: at the top dose IkBa stabilization activation; ABC-DLBCL IkBa-CBG/CBR dual luciferase ratio, 4 h; response scale: scaled: untreated 0%, proteasome inhibitor 100%; actives 0.04% (n = 110,000); active = well fitted curve in the direction sought with a large enough effect in the signal ratio, not every such curve was filed as active; inconclusive = small, poorly fitted or top-dose-only effect, or a change in a side signal; the % refers to the signal ratio;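 note: the direction sought is a rising ratio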
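Curves were fitted separately to fusion (green), unfused (red) and ratio luminescence, then classed by r2, magnitude and activity. Cells: OCI-Ly3, 4 h compound plus doxycycline at 37C; 10 uM MG-132 defined full response.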
15-hLO inh – qHTS Assay for Inhibitors of 15-hLO (15-human lipoxygenase); purified 15hLO-1, xylenol orange hydroperoxide absorbance; Potency, µM (doses to about 57.1 µM), for the others: at the highest dose activity change, negative = inhibition, hits mostly inhibitors; actives 1.4% (n = 74,000); AID 887, 2007; note: % is set by controls: 0 for no effect and ±100 for the full control effect; nearly all actives have a fitted effect of over 55% in size
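Readout: Fe(III)-xylenol orange absorbance, 573-to-405 nm ratio as reaction progress. Enzyme 40 nM purified human 15hLO-1, substrate 50 uM arachidonic acid, 6 min RT after 15 min compound preincubation; Hepes pH 7.5 buffer with Triton X-100.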
CRE Fsk mod – Cell signaling CRE-BLA (Fsk stim); AID 662, 2007; actives 2.5% (n = 71,000); CHO CRE-bla reporter (cAMP response element driving beta-lactamase), forskolin EC10, beta-lactamase ratio; Potency, µM (highest dose often 38.2 µM), inactives show top-dose activity change, negative = inhibition, most hits filed as activators; active = well fitted activation curve with a large enough effect in the signal ratio, with a control signal flat, not every such curve was filed as active; inconclusive = small, poorly fitted or top-dose-only effect, or effect the other way, or a change in a side signal; the % refers to the signal ratio; note: % of control where 0% means no effect
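The 460nm/530nm emission ratio after CCF4 loading defined %Activity, from which AC50 values were obtained. CRE-bla CHO cells received compound dilution series together with an EC10 level of NKH 477 for 3 hours at 37 degrees Celsius.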
Active calls of the source: *; i = inactive; ? = inconclusive; . = no result given; ! = a repeat was not active; [ ] = another dose, or the depositor's remark. Unless noted, calls come from the whole dose curve; as a rule, active = well fitted curve in the direction sought with a large enough effect; inconclusive = small, poorly fitted or top-dose-only effect, or another doubt; inactive = no such curve, though single readings can be large; an effect the other way counts as inactive or inconclusive. Potency is the fitted concentration of half-maximal effect.

SMILES | Tau fil binding | Hsp90 Hop PPI | IkB signaling | 15-hLO inh | CRE Fsk mod
COc1ccc(-n2c(=O)c3sc4ccccc4c3n(CC(=O)N3CCCC3)c2=O)cc1 | . | . | 1% | . | .
N#C/C(=C\c1ccc(Cl)cc1)C(=O)NCC1CCCO1 (stereo unspecified) | . | . | -3% | . | .
CCOC(=O)Nc1sc(C(=O)N(CC)CC)c(C)c1C(=O)OCC | -3% | -1% | 4% | -28% | 4µM*
CCNc1ncc2nc(-c3ccc(F)cc3)c(=O)n(-c3ccc(OC)cc3)c2n1 | i | -3% | -1%[11.4 µM] | 0% | ?
O=c1c(-c2ccc(F)cc2)nc2cnc(N3CCOCC3)nc2n1C1CC1 | -2% | -3% | 0%[11.4 µM] | 0% | 5µM*
COc1ccc(Cl)cc1NC(=O)Cn1nnc(C(=O)NCc2cccs2)c1N | . | . | -3% | . | .
O=C(c1cccc(-n2cnnn2)c1)N1CCOCC1 | -9% | 2% | 0% | 16% | -6%
COc1ccc(CNc2cc(-c3ccccc3OC)ncn2)c(OC)c1 | 0% | -12% | 1%[11.4 µM] | 25µM* | ?
CCCn1c(-c2ccc(F)cc2)nc2c(NC3CCN(Cc4ccccc4)CC3)nc(C)nc21 | 151% | -6% | . | 20µM* | 6%
COc1cc(Nc2cc(C)nc3nc(C)nn23)cc(OC)c1OC | -6% | -3% | 1% | -1% | 4µM*
COc1cc2ccccc2cc1C(=O)N1CCN(c2nc3c(C)cc(C)cc3s2)CC1 | . | . | -1% | . | .
Fc1ccc(NCc2cn3ccccc3n2)cc1 | -2% | -6% | 6% | 13% | 13%
Cc1c(CNC2CCCCCC2)c(C(=O)O)c(C)n1Cc1c(F)cccc1Cl | . | . | 2% | . | .
CN1CCc2cc(O)c(O)cc2[C@H](c2ccccc2)C1 | 5% | -15% | -3% | 4% | -1%
CC(=O)c1ccc(N2CCN(C(=O)CS(=O)(=O)c3cccc4nsnc34)CC2)cc1 | . | . | 1% | . | .
COCCCn1c(=N)c(C(=O)NC2CCCC2)cc2c(=O)n3ccccc3nc21 | . | . | -3% | . | .
COCCn1c(SCC(=O)Nc2cccc(C(=O)OC)c2)nc2ccccc2c1=O | 125% | -1% | -1% | -2% | 13%
CC(=O)Nc1c(I)c(C(=O)N[C@H]2[C@@H](O)[C@H](O)[C@H](CO)O[C@@H]2O)c(I)c(N(C)C(C)=O)c1I | 7%[25.6 µM] | -2%[26 µM] | 1%[25.6 µM] | 9%[25.6 µM] | 0%[17.1 µM]
CSc1ccc(CCNC(=O)c2ccc(-c3nc(COc4ccccc4)c(C)o3)cc2)cc1 | . | . | 0% | . | .
O=C1CC(=O)Nc2cc(S(=O)(=O)Nc3cccc(Br)c3)ccc2N1 | . | . | 0% | . | .
CCc1ccc(C(=O)CSC2=C(C#N)C(c3ccco3)C(C(C)=O)=C(C)N2)cc1 (stereo unspecified) | 161% | 28% | ? | 10µM* | ?
Cc1cc(C)n2cc(CSc3nnc(-c4ccccc4)o3)nc2n1 | -2% | -3% | 0% | 15% | 13µM*
NS(=O)(=O)c1ccc(N=Nc2cc3ccccc3c(C(=O)O)c2O)cc1 | 1.3µM* | ? | ? | -10%[11.4 µM] | -5%[7.6 µM]
CC(C)c1ccc(Nc2nc(NCc3ccco3)nc(N3CCOCC3)n2)cc1 | -8% | -5% | ? | -20% | -9%
O=C(Nc1ccc2c(c1)OCO2)C1(S(=O)(=O)c2ccc(Cl)cc2)CC1 | 16µM* | -7% | 0% | -3% | -18%
SMILES | Tau fil binding | Hsp90 Hop PPI | IkB signaling | 15-hLO inh | CRE Fsk mod
COc1ccc(NC(=O)Nc2ccc(N(C)C)cc2)cc1 | 16µM* | -21% | -1% | -7% | -6%
COC(=O)c1ccccc1NC(=O)CSc1nc2ccccc2c(=O)[nH]1 | -5% | 2% | 6% | -8% | 7.9µM*
CS(=O)(=O)Nc1cccc(-c2nc(Nc3ccncc3)c3ccccc3n2)c1 | 76% | -11% | -4%[11.4 µM] | 5% | 6.3µM*
CCN(CC)c1ccc(C(=S)N2CCN(c3ccccc3)CC2)cc1 | 5µM* | -20% | 3% | -20% | 15%
Cc1sc(NC(=O)CSc2nc(N)n(CC(=O)c3ccccc3)n2)c(C#N)c1C | 6% | -8% | 1% | -13% | 5µM*
CCN(CC)CCNc1ccc(CO)c2sc3ccccc3c(=O)c12 | 4µM* | -8%[26 µM] | 4%[25.6 µM] | -3% | ?
CCN(CC)CCCn1c(-c2ccccc2)nc2c(NCc3ccccc3)nc(C)nc21 | 37% | -1% | . | 2% | -9%
C[N+](C)(C)CC(=O)N/N=C\c1ccncc1 | 10%[11.4 µM] | -3%[11 µM] | 1%[11.4 µM] | 4%[11.4 µM] | 1%[7.6 µM]
Fc1c(F)c(F)c(CSc2nc3ccccc3[nH]2)c(F)c1F | -13% | 4µM* | -2% | ? | -11%
N#Cc1c(NC(=O)C(F)(F)F)sc2c3c(=O)c4ccccc4c(=O)c=3oc3ccccc3c12 | 4µM* | -6%[11 µM] | 10%[11.4 µM] | -16%[11.4 µM] | ?
CN1CCc2c(sc(/N=C/c3ccco3)c2C(N)=O)C1 | i | -13% | 1% | -2% | ?
COc1ccc(Br)cc1C1CC(=O)N2CN(Cc3ccccc3)CSC2=C1C#N (stereo unspecified) | 10% | 2%[2.3 µM] | ? | 2.5µM* | ?
O[C@H](CN1CCN(c2cccc(Cl)c2)CC1)C(c1ccccc1)c1ccccc1 | 40µM*! | 9% | ? | ? | ?
O=C(Nc1cccc(Cl)c1)Nc1ccc2c(c1)OCO2 | 13µM* | -13% | ? | -15% | -10%
COc1cc(C(=O)NCCCc2nc3ccccc3n2CC(C)C)cc(OC)c1OC | . | . | -2% | . | .
O=c1c(-c2ccc(Cl)cc2)nc2cnc(N3CCOCC3)nc2n1C[C@H]1CCCO1 | -3% | -5% | 0%[11.4 µM] | 11% | 0.79µM*
CC(C)(C)NC[C@@H](O)COc1ccccc1C1CCCC1 | 13µM* | -3%[26 µM] | 2%[25.6 µM] | 9%[25.6 µM] | -8%[17.1 µM]
CN(C)c1ccc(-c2nc(N3CCNCC3)c3ccccc3n2)cc1 | 3.2µM* | -7% | -5%[11.4 µM] | -10% | ?
COc1cc(-c2nn3c(-c4ccccc4)nnc3s2)cc(OC)c1OC | 10% | -4% | -1% | 4% | 4µM*
CCOC(=O)c1[nH]c(C)c(CCC(=O)Nc2c(C)cc(C)cc2C)c1C | . | . | -2% | . | .
Clc1ccc(-c2nnc3sc(-c4ccco4)nn23)c(Cl)c1 | 5% | -5% | 4% | 5% | ?
COC(=O)C1=C(C)NC(C)=C(C(=O)OC)C1c1cc2cc(C)ccc2[nH]c1=O | 6% | -1% | 4% | -22% | -6%
CC(=O)c1cc2c(cc1NC(=O)c1cc(C)nn1-c1ccccc1)OCO2 | 282% | 4% | -3% | -15% | 7.9µM*
COc1ccc(N2CCN(C(=O)c3cc4c(-c5cccc(OC)c5)nn(C)c4s3)CC2)cc1 | -27% | ? | 2% | -5% | 4µM*
CCN(Cc1nc2ccccc2c(=O)[nH]1)Cc1nc2cc(OC)c(OC)cc2c(=O)[nH]1 | 31% | -13% | -3% | 36% | 4µM*
